From PubChem BioAssay AID1117361 (Southern Research Institute, 2015)
Out of some 3,600 compounds screened, about 900 (25%) were called active. Only a sample is shown. Results with a measured potency or affinity are listed apart. A number with no mark means an inactive call. The rule behind the calls is not given here.

Target: Protein Tat (Human immunodeficiency virus type 1 group M subtype B (isolate HXB2)) (UniProt P04608)
Experiment: HIV-1 Tat–TAR interaction blockers – biochemical, fluorescence polarization, FAM-labeled TAR RNA, counter-screen for Vif-APOBEC3G degradation inhibitor project, dose response (AID 1117361)
Settings: Tat-TAR RNA binding; series mostly up to 100 µM; inhibition: at the top concentration

`Cc1ccc(S(=O)(=O)Nc2ccc3c(c2)c2c(n3S(=O)(=O)c3ccc(C)cc3)CCCC2=O)cc1` was tested. Which outcome did it give?
Its outcome is “inactive”.

With `CCCNC(=O)c1ccc2c(c1)C1C3CCC(C3)C1C(c1ccccc1)N2` (stereo not drawn) as the molecule, how does the outcome read?
Its outcome is “inactive”.

Which outcome does the source give for `Cc1ccc(S(=O)(=O)NC(CC(C)C)C(=O)N2CCN(C/C=C/c3ccccc3)CC2)cc1` (stereo not drawn) here?
Its outcome is “inactive”.

How did the “inhibition” value turn out when `O=C(CNC(=O)c1cccs1)OCC(=O)c1ccc2ccccc2c1` was run?
Its value is 4.05%.

With `c1ccc(-c2nnc(-c3ccncc3)o2)cc1` as the molecule, how does the “inhibition” value read?
Its value is 0.68%.

For `O=C(COC(=O)COc1ccc(Cl)cc1Cl)NC1CCCCCC1`, which “inhibition” value is on record?
Its value is 2.47%.

For `O=C(CC1NC(=O)NC1=O)Nc1cccc2ccccc12` (stereo not drawn), which “inhibition” value is on record?
Its value is 2.7%.

`CC(NC(=O)CC1Nc2ccccc2NC1=O)c1ccccc1` (stereo not drawn) was tested. Which “inhibition” value did it give?
Its value is 17.6%.

Which “inhibition” value does the source give for `COc1ccc(NC(=O)c2cc3ccccn3n2)cc1` here?
The value was 13.5%.

For `COc1ccc(OC)c(C2NC(=O)NC(C)=C2C(=O)Nc2ccc(C)cc2)c1` (stereo not drawn), which “inhibition” value is on record?
The value was 0.68%.

With `Cc1cccc(C)c1OCCOCCN1CCN(C)CC1` as the molecule, how does the outcome read?
Its outcome is “inactive”.

How did the outcome turn out when `CCN(CC)c1ccc(C(=C2C=CC(=[N+](CC)CC)C=C2)c2ccccc2)cc1` was run?
The outcome was “inactive”.

How did the outcome turn out when `O=C(Nc1nccs1)C1CCCN(S(=O)(=O)c2cccc3cccnc23)C1` (stereo not drawn) was run?
Its outcome is “inactive”.

With `Cn1c(C(=O)N[C@@H](C(=O)O)c2ccccc2)cc2cc(Cl)ccc21` as the molecule, how does the “inhibition” value read?
The value was 29.1%.

`COc1ccc2nc(SCC(=O)NN)cc(C)c2c1` was tested. Which “inhibition” value did it give?
The value was 4.05%.

`Cc1ccc(SCCC(=O)NCc2ccco2)cc1` was tested. Which outcome did it give?
Its outcome is “inactive”.

Which outcome does the source give for `CC(C)(C)c1nnc(NC(=O)c2ccc(Cl)nc2)s1` here?
Its outcome is “inactive”.

For `Cc1ccc(C(=O)O)cc1-c1ccc(/C=C2/NC(=O)N(c3ccccc3)C2=O)o1`, which “inhibition” value is on record?
The value was 10.3%.

Which “inhibition” value does the source give for `N#Cc1ccccc1CN1C(=O)S/C(=C/c2cccn2-c2ccc(C(=O)O)cc2)C1=O` here?
The value was 22.4%.

How did the “inhibition” value turn out when `CCNc1nc(OCCNS(=O)(=O)c2cc(C)ccc2C)nc(N(C)C)n1` was run?
Its value is 2.03%.

For `COc1ccccc1NC(=O)C(C)NS(=O)(=O)c1ccc(F)cc1` (stereo not drawn), which “inhibition” value is on record?
Its value is 7.5%.

With `CCc1ccc(OCCNC(=O)c2cccs2)cc1` as the molecule, how does the “inhibition” value read?
Its value is 1.35%.

Which “inhibition” value does the source give for `COc1ccccc1NC(=O)CN(c1ccccc1OC)S(=O)(=O)c1ccccc1` here?
Its value is 3.3%.

For `Cc1c(C(=O)NCc2cccnc2)oc2ccccc12`, which “inhibition” value is on record?
The value was 1.35%.

How did the outcome turn out when `CCc1cccc(NC(=O)CCCCCC2NC(=O)NC2C)c1` (stereo not drawn) was run?
Its outcome is “inactive”.

`COC(=O)C1=C(C)NC(=O)C1(NS(=O)(=O)c1ccc(C)cc1)C(F)(F)F` (stereo not drawn) was tested. Which “inhibition” value did it give?
Its value is 2.05%.

For `Cc1ccc(C)c(NC(=S)NCc2ccccc2)c1`, which “inhibition” value is on record?
The value was 9.07%.

With `CN1c2ccsc2/C(=N/NC(=O)c2c(F)cccc2F)CS1(=O)=O` as the molecule, how does the “inhibition” value read?
Its value is 10.2%.

With `O=C(O)C1=C(C(=O)Nc2ccc(F)c(Cl)c2)CCCC1` as the molecule, how does the “inhibition” value read?
Its value is 10.1%.

How did the outcome turn out when `COC(=O)CSc1nnc(CNC(=O)c2cccs2)n1-c1cc(OC)ccc1OC` was run?
Its outcome is “inactive”.

How did the “inhibition” value turn out when `Cc1ccc(NC(=O)CSc2nnc(C3CCCCC3)n2N)cc1F` was run?
The value was 0.68%.

Which “inhibition” value does the source give for `CCOC(=O)C1CCCN(c2ncnc3c2cnn3-c2ccc(Cl)cc2)C1` (stereo not drawn) here?
Its value is 29.7%.

`O=C(O)c1cccc(S(=O)(=O)Nc2ccccc2Cl)c1` was tested. Which outcome did it give?
Its outcome is “inactive”.

Which outcome does the source give for `CCOc1cccc(NC(=O)C2CCCN(S(=O)(=O)c3ccc(OC)cc3)C2)c1` (stereo not drawn) here?
Its outcome is “inactive”.

How did the “inhibition” value turn out when `COc1cccc(NC(=O)C2CCCN2C(=O)OCc2ccccc2)c1` (stereo not drawn) was run?
The value was 4.05%.

For `O=c1nc(N2CCOCC2)nc2n1CCO2`, which “inhibition” value is on record?
Its value is 0.68%.

Which outcome does the source give for `Cc1cc(=O)n2nc(N3CCCC(C(=O)NC4CCC(C)CC4)C3)sc2n1` (stereo not drawn) here?
Its outcome is “inactive”.

How did the outcome turn out when `CN(C)c1nc(OCCNC(=O)COc2ccc(Cl)cc2Cl)nc(N2CCOCC2)n1` was run?
Its outcome is “inactive”.

How did the “inhibition” value turn out when `CCCCC(=O)Nc1ccc(C(=O)NN2C(=O)c3ccccc3C2=O)cc1` was run?
The value was 2.73%.

For `Cc1ccc(NC(=O)CSc2nc(CSc3ccc(C)cc3)cc(=O)[nH]2)cc1`, which outcome is on record?
The outcome was “inactive”.

With `O=C1c2cnc3nc(SCc4ccccc4)nn3c2CC2c3ccccc3CCN12` (stereo not drawn) as the molecule, how does the “inhibition” value read?
Its value is 1.36%.

Which “inhibition” value does the source give for `COc1ccc(S(=O)(=O)NCCSCc2ccco2)cc1Cl` here?
Its value is 23.9%.

How did the outcome turn out when `CC(=O)Nc1ccc(S(=O)(=O)Nc2ccc(NC(=O)c3ccco3)cc2)cc1` was run?
Its outcome is “inactive”.

With `FC(F)(F)c1cccc(Oc2ccc3c(C(F)(F)F)cc(C(F)(F)F)nc3n2)c1` as the molecule, how does the outcome read?
The outcome was “inactive”.

How did the outcome turn out when `O=C(Cc1c(F)cccc1Cl)NNC(=O)c1ccccc1Cl` was run?
The outcome was “inactive”.

Which “inhibition” value does the source give for `CCc1ccccc1NC(=O)CC(O)(C(=O)OC)C(F)(F)F` (stereo not drawn) here?
The value was 2.05%.

Which “inhibition” value does the source give for `O=C(CN1C(=O)NC2(CCCCC2)C1=O)NCCC1=CCCCC1` here?
Its value is 6.76%.

How did the “inhibition” value turn out when `O=C(CN1C(=O)NC2(CCCCCCC2)C1=O)NCc1ccc2c(c1)OCO2` was run?
Its value is 2.03%.

How did the outcome turn out when `Cc1ccc(C(=O)COC(=O)CNC(=O)Cc2ccccc2)cc1[N+](=O)[O-]` was run?
The outcome was “inactive”.

How did the “inhibition” value turn out when `O=C(CN1C(=O)NC(c2ccc(F)cc2)C1=O)Nc1ccc2c(c1)OCCO2` (stereo not drawn) was run?
The value was 1.65%.

`O=C(CSc1nnc(-c2cccs2)o1)OC1CCCCC1` was tested. Which outcome did it give?
The outcome was “inactive”.

With `CC1=C(C(=O)NCc2ccco2)C2(CCC(C)CC2)OC1=O` (stereo not drawn) as the molecule, how does the “inhibition” value read?
Its value is 15%.

Which “inhibition” value does the source give for `O=C1COc2ccc(C(=O)NCc3ccco3)cc2N1` here?
The value was 6.76%.
